# Screens as filed in PubChem BioAssay.
# This is a sample that favours compounds with a hit; in the whole collection about 3.2% have one here.
# AmpC inh no detg: inhibitors of E. coli AmpC beta-lactamase without detergent; Potency, µM (series often up to 57.1 µM), for the others: at the top dose activity change, negative = inhibition, hits mostly inhibitors; AID 485341; 330,000 compounds, 0.52% hits; AmpC nitrocefin hydrolysis, absorbance 480 nm, 0.0001% Triton;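 note: plate controls were no compound for no effect and no enzyme for full effect; nearly all actives have a fitted effect of over 20% in size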
# Target sequence (P00811 whole entry, looked up): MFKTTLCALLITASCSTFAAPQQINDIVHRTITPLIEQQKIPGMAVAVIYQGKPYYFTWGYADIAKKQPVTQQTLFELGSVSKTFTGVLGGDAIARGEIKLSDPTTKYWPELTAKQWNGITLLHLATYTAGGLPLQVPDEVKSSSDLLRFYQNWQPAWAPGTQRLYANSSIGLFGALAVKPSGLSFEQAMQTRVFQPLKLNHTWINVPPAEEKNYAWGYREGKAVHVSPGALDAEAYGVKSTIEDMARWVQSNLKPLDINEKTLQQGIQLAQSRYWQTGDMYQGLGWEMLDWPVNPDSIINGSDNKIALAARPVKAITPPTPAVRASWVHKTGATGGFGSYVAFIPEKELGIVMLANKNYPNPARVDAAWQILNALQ
#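 AmpC (5.3 nM in the dispensed reagent) in 20 mM phosphate pH 7.0 with 0.01% (detergent screen) or 0.0001% Triton X-100 was preincubated with compounds for 15 min at room temperature. Nitrocefin was then added from an 800 uM solution, and hydrolysis was followed at 480 nm.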
# AmpC inh detg: AmpC beta-lactamase inhibition with detergent present; AmpC hydrolysis of nitrocefin, absorbance 480 nm, 0.01% Triton; Potency, µM (doses to about 114 µM), inactives show at the highest dose activity change, negative = inhibition, hits mostly inhibitors; 370,000 compounds, 0.041% hits; AID 485294;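 note: 0% = no-compound wells and -100% = no-enzyme wells; nearly all actives have a fitted effect of over 25% in size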
#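 AmpC (5.3 nM in the dispensed reagent) in 20 mM phosphate pH 7.0 with 0.01% (detergent screen) or 0.0001% Triton X-100 was preincubated with compounds for 15 min at room temperature. Nitrocefin was then added from an 800 uM solution, and hydrolysis was followed at 480 nm.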
# Sm TGR block: inhibitors of Schistosoma mansoni thioredoxin glutathione reductase. Q962Y6. purified TGR, DTNB reduction, TNB absorbance 405 nm. Potency, µM (titrated, usually from 114 µM), for the others: at the highest dose activity change, negative = inhibition, actives largely listed as inhibitors. 360,000 compounds, 3% hits; note: nearly all actives have a fitted effect of over 60% in size
#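 TGR 20 nM + NADPH 100 uM (dispensed conc.), cpd preinc 15 min RT; start with NADPH (500 uM addition) then DTNB (15 mM addition). Kinetic TNB absorbance, 405 nm filter. Four-parameter Hill fit across titration.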
# RE007 growth inh: less growth of the S. pombe RE007 Vpr strain; S. pombe RE007 Vpr strain, BacTiter-Glo ATP luminescence, 24 h; Potency, µM (doses to about 92.2 µM), inactives show at the top dose activity change, negative = less growth, usual class: inhibitors; 360,000 compounds, 0.21% hits; AID 651644; active = well fitted falling curve with a large enough effect; inconclusive = small, poorly fitted or top-dose-only effect; inactive = no such curve, though single readings can be large or run the other way; note: nearly all actives have a fitted effect of over 50% in size
#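 Fission yeast RE007 carrying one integrated HIV-1 vpr copy, seeded at OD 0.01 in PMG+AL medium with 23 nL pinned compound. Grown 24 h at 30 degrees; viability read by BacTiter-Glo luminescence after 5 min.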
# AMA1-RON2 inh: AMA1-RON2 (P. falciparum) interaction inhibition; Potency, µM (series often up to 58.2 µM), for the others: at the highest dose activity change, negative = inhibition, actives largely listed as inhibitors; AlphaScreen AMA1-biotinylated RON2 peptide binding; AID 720542; 360,000 compounds, 0.2% hits;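 note: 0% = vehicle wells and -100% = peptide control; nearly all actives have a fitted effect of over 45% in size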
#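 AMA1 (3D7) with his tag at 25 nM final met compounds first, then biotinylated RON2 peptide at 25 nM; detection used donor plus acceptor beads, 10 µg/mL apiece, read by AlphaScreen after 30 min at room temperature.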
# Active calls of the source: *; ? = inconclusive; . = no result given; [ ] = another dose, or the depositor's remark. Unless noted, calls come from the whole dose curve; as a rule, active = well fitted curve in the direction sought with a large enough effect; inconclusive = small, poorly fitted or top-dose-only effect, or another doubt; inactive = no such curve, though single readings can be large; an effect the other way counts as inactive or inconclusive. Unless noted, % is set by controls: 0 for no effect and ±100 for the full control effect; potency is the fitted concentration of half-maximal effect.
SMILES,AmpC inh no detg,AmpC inh detg,Sm TGR block,RE007 growth inh,AMA1-RON2 inh
Cc1ccc(NCc2nnc(SCC(=O)NCc3ccco3)n2CC2CCCO2)cc1Cl (stereo unspecified),105%,?,50µM*,27%,19%
COc1ccc(C2c3c(n(C)c4ccccc34)C(=O)N2CC(=O)Nc2ccccc2Cl)cc1 (stereo unspecified),.,3%,-4%,.,.
O=C(c1ccco1)[C@@H]1[C@@H]2C(=O)N(c3ccc(F)cc3)C(=O)[C@@H]2[C@H]2C=Cc3ccccc3N21,2%,-6%,-33%,-5%,-5%
CC(C)CCNC(=O)CCc1nnc(Cc2c[nH]c3ccccc23)o1,35%,7%,13µM*,-12%,0%
NC(=O)Nn1c(CCC(=O)O)ccc1-c1ccc(Cl)cc1,-9%,-13%,-32%,-18%,-5%
OCCC1CN(Cc2ccccc2O)CCN1CCCc1ccccc1 (stereo unspecified),11%,-9%,-13%,-6%,-2%
COc1ccc(C(=O)NC(=S)Nc2cccc3cc(O)ccc23)cc1OC,-53%,-6%,?,-26%,29%
COc1ccccc1N1CCN(C(=O)c2ccc(CS(=O)(=O)c3ccccc3OC)o2)CC1,121%,-12%,28µM*,11%,29%
Cc1ccc(C)c2[nH]c(=O)c(CCNC(=O)Cc3cccs3)cc12,-6%,-15%,0%,7%,-7%
CCCCCCCCO,-8%,7%,0%,6%,-3%
CCc1nnc(NC(=O)c2nc(S(=O)(=O)Cc3ccc(C)cc3)ncc2Cl)s1,-22%,25%,32µM*,-17%,78%
O=C(Nc1ccc2nc(-c3ccco3)c(-c3ccco3)nc2c1)N1CCCCCC1,-36%,3%,0.71µM*,-1%,12µM*
Cc1cccc(NC(=O)CSc2nnc(-c3ccco3)c(-c3ccco3)n2)c1C,?,-9%,3.5µM*,7%,?
CCOC(=O)C1CCN(S(=O)(=O)c2cc(-c3onc(C)c3C)ccc2OC)CC1,.,5%,6%,.,.
O=C(O)CCc1ccc(-c2ccc(Cl)cc2)n1CC(=O)O,-26%,-19%,45µM*,-2%,-4%
COc1ccc(-c2nc3scc(CCNS(=O)(=O)c4ccc(F)c(C(F)(F)F)c4)n3n2)cc1OC,.,-10%,-2%,.,.
CC1=NN(c2ccc([N+](=O)[O-])cc2)C(=O)/C1=C\N(C)C,-26%,?,?,6.3µM*,-4%[2.32 µM]
O=C1CC(N2CCN(c3ccccc3)CC2)C(=O)N1c1ccc2c(c1)OCCO2 (stereo unspecified),.,-1%,-22%,-5%,5%
COc1ccc2oc(=O)c(/C(C)=N/Nc3nc(-c4cc(C)ccc4C)cs3)cc2c1,-48%,-11%,-23%,-12%,31%
Cc1ccc(-c2cc(-c3ccc4c(c3)OCO4)c(C#N)c(N)n2)o1,-31%,-1%,10µM*,-13%,45%
O=C(c1ccc2nc(N3CCCCC3)sc2c1)N1CCN(Cc2ccc3c(c2)OCO3)CC1,32µM*,?,-8%,18%,?
COC(=O)[C@H](C)NC(=O)Nc1ccc(S(N)(=O)=O)cc1,-6%,?,-6%,0%,-5%
Cc1cc(Nc2cc(F)ccc2C)nc(-n2nc(C)cc2C)n1,.,-6%,-1%,.,.
CCc1cccc(CC)c1NC(=O)COC(=O)c1cccc(S(=O)(=O)N2CCc3ccccc3C2)c1,18µM*,-1%,0%,2%,4%
COc1ccc(C(CCN2CCOCC2)c2c(OC)cc(OC)c3ccc(=O)oc23)cc1 (stereo unspecified),111%,.,.,-12%,-3%
SMILES,AmpC inh no detg,AmpC inh detg,Sm TGR block,RE007 growth inh,AMA1-RON2 inh
COc1ccc(OC)c(-n2c(C)cc(C=O)c2C)c1,-8%,4%,-2%,-22%,-9%
Cn1cc(CN2CCN(CC(C)(C)C)C(CCO)C2)c2ccccc21 (stereo unspecified),-5%,0%,-25%,-16%,-6%
COC(=O)C1C(=O)c2c([nH]c(C(=O)OC3CCCC3C)c2C)CC1C (stereo unspecified),7.1µM*,?,-1%,-1%,-6%
CNC(=O)Oc1ccc(-c2cn3cc(Cl)ccc3n2)cc1,-21%,-5%,35µM*,-25%,-18%
CC(=O)Nc1ccc(SC[C@H](c2ccccc2)N2CCN(CCc3ccccc3)CCC2=O)cc1,177%,-3%,14µM*,.,.
CCOC(=O)Cn1c(=O)oc2cc(S(=O)(=O)N3CCCc4ccccc43)ccc21,9%,?,3%,-12%,-2%
